The record followed here is ChEMBL document CHEMBL1961873, “Compounds: GSK PKIS; Assays: Nanosyn kinase panel” (2012).

SMILES strings stand for the structures.

Assay [1] deals with Protein kinase C gamma type (Homo sapiens) (UniProt P05129). The conditions noted are these: at 1 µM.
Assay [2] concerns the target T1, Protein kinase C iota type (Homo sapiens) (UniProt P41743).
T1 sequence (whole entry): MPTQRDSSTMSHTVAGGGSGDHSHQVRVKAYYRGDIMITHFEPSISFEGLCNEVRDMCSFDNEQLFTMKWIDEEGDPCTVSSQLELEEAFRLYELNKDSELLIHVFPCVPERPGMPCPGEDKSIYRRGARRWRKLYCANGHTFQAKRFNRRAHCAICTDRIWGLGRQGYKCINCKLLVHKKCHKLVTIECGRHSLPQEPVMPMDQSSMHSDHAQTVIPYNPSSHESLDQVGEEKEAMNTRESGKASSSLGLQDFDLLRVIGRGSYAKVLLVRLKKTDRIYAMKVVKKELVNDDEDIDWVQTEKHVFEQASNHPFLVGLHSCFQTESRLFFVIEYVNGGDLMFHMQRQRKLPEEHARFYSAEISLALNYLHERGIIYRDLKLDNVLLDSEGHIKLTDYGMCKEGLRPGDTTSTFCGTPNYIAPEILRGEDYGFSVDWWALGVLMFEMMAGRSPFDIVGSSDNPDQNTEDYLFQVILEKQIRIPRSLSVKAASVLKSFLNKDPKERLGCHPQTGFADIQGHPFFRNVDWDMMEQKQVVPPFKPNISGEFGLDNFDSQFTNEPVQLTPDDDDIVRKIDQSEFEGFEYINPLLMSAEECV
As to conditions: at 0.1 µM.

The target of assay [3] is T1, Protein kinase C iota type (Homo sapiens). As to conditions: at 1 µM.
Assay [4] has as its target Protein kinase C theta type (Homo sapiens) (UniProt Q04759). As to conditions: at 0.1 µM.
Assay [5] shares this target. The conditions noted are these: at 1 µM.
Assay [6] concerns the target Protein kinase C beta type (Homo sapiens) (UniProt P05771). The conditions noted are these: at 0.1 µM.
Assay [7] shares this target. The conditions noted are these: at 1 µM.
In assay [8] the target is T2, Serine/threonine-protein kinase D1 (Homo sapiens) (UniProt Q15139).
T2 sequence (whole entry): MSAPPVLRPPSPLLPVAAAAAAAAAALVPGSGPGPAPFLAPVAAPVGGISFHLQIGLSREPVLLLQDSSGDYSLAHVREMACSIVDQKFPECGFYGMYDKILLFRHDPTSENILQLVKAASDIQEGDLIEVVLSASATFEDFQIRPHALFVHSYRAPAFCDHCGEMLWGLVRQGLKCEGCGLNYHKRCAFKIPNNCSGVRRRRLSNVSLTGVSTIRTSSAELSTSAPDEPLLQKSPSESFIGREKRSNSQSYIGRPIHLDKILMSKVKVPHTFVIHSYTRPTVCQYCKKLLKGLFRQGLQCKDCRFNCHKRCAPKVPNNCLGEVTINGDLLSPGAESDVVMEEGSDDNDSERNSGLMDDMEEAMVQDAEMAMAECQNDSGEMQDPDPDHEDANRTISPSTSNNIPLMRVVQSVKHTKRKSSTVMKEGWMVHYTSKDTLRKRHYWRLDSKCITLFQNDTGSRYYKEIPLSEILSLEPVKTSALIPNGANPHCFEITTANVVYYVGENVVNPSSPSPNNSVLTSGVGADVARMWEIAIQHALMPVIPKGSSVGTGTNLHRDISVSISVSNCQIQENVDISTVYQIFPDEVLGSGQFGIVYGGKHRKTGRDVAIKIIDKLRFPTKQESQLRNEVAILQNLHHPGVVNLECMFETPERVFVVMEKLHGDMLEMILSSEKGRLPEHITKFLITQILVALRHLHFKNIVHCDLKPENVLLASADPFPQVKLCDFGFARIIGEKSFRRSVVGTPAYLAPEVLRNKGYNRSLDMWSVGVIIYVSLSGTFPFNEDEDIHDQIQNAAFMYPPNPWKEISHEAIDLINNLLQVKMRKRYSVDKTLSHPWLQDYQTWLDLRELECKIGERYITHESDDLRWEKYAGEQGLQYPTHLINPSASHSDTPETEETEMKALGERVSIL
The conditions noted are these: at 0.1 µM.

Assay [9] concerns the target T2, Serine/threonine-protein kinase D1 (Homo sapiens). As to conditions: at 1 µM.
Assay [10] has as its target T3, Serine/threonine-protein kinase D2 (Homo sapiens) (UniProt Q9BZL6).
T3 sequence (whole entry): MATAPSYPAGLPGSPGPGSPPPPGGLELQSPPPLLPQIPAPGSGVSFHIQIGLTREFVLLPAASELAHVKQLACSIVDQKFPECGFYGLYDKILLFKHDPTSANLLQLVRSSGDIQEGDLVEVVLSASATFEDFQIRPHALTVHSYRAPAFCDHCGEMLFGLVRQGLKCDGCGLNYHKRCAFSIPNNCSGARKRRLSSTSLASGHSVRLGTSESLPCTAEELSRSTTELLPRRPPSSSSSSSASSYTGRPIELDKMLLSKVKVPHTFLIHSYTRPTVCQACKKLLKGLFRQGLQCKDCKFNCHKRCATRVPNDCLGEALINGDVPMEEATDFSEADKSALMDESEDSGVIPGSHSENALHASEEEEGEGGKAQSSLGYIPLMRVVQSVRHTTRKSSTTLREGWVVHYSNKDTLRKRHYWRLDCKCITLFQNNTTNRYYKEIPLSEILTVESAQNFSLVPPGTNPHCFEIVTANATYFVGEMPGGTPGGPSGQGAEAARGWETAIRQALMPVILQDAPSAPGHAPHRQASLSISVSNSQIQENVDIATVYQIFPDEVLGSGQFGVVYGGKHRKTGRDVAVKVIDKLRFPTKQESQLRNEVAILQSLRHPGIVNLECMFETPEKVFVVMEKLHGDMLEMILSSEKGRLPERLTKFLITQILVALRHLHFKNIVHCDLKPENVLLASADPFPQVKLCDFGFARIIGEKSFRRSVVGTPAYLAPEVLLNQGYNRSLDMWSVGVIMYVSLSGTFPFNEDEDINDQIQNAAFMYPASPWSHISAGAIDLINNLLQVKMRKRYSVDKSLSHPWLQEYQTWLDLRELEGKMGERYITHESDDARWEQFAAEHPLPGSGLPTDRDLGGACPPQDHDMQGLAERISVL
As to conditions: at 0.1 µM.

Assay [11] concerns the target T3, Serine/threonine-protein kinase D2 (Homo sapiens). The conditions noted are these: at 1 µM.
Assay [12] deals with T4, Serine/threonine-protein kinase D3 (Homo sapiens) (UniProt O94806).
T4 sequence (whole entry): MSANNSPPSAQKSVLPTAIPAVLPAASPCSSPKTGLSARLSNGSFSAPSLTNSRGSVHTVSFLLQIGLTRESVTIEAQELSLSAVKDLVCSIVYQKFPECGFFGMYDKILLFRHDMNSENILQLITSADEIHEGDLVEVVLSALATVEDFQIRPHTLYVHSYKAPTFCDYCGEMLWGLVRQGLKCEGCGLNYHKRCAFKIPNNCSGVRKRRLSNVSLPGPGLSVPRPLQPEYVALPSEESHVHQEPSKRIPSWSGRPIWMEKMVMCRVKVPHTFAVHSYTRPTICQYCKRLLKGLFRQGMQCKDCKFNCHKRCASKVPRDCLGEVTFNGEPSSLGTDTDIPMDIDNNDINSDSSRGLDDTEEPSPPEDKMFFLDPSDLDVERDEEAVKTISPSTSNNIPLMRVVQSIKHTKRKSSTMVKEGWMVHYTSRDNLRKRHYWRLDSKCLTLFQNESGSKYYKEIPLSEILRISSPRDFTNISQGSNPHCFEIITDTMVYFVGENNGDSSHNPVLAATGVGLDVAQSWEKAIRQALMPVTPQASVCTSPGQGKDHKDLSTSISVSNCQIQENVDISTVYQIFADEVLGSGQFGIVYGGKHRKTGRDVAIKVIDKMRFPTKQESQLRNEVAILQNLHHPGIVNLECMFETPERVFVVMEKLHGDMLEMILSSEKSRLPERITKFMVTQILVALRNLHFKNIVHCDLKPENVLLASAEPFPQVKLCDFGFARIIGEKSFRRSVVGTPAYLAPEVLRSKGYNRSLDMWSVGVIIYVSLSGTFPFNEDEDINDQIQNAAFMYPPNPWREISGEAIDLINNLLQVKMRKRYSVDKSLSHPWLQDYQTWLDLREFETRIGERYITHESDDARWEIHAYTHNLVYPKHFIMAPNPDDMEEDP
As to conditions: at 0.1 µM.

Assay [13] deals with T4, Serine/threonine-protein kinase D3 (Homo sapiens). As to conditions: at 1 µM.
Assay [14] has as its target T5, cGMP-dependent protein kinase 1 (Homo sapiens) (UniProt Q13976).
T5 sequence (whole entry): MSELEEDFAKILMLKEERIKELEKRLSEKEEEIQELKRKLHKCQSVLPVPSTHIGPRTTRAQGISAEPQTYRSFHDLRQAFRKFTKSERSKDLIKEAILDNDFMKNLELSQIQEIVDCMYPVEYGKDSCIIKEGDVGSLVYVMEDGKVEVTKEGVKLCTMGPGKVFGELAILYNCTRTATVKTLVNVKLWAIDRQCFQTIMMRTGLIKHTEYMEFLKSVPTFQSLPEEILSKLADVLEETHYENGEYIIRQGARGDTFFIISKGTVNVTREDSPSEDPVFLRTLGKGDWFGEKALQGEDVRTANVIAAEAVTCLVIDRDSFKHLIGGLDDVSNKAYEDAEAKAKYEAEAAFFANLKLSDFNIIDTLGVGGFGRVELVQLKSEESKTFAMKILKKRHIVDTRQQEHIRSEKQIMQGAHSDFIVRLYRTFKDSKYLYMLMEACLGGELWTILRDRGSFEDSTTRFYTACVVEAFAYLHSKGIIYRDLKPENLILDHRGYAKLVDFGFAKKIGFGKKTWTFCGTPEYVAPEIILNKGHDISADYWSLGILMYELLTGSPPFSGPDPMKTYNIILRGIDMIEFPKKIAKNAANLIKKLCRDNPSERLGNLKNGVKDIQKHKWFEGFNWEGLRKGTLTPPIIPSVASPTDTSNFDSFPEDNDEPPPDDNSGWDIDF
As to conditions: at 0.1 µM.

For assay [15], the target named is T5, cGMP-dependent protein kinase 1 (Homo sapiens). As to conditions: at 1 µM.
Assay [16] deals with T6, cGMP-dependent protein kinase 2 (Homo sapiens) (UniProt Q13237).
T6 sequence (whole entry): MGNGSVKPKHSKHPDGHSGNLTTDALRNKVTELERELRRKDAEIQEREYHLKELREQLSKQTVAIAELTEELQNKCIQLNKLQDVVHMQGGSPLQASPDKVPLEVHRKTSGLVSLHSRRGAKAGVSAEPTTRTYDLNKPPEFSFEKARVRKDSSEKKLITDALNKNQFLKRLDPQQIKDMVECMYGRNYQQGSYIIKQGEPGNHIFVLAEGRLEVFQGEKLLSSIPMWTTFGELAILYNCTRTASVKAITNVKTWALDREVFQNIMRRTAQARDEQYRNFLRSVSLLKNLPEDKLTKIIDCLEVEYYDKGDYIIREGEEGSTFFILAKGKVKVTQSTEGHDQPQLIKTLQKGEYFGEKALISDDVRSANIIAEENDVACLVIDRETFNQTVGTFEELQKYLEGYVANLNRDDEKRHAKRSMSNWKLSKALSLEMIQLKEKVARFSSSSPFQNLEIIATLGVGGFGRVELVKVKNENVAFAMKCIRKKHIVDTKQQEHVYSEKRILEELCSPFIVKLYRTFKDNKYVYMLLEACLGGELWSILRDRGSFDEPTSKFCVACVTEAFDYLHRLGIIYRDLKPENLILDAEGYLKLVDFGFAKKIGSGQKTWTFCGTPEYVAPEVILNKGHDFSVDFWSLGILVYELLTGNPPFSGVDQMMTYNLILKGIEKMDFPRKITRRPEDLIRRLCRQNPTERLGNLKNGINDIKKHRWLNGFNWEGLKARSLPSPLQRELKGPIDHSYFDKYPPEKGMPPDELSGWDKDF
As to conditions: at 0.1 µM.

The target of assay [17] is T6, cGMP-dependent protein kinase 2 (Homo sapiens). The conditions noted are these: at 1 µM.
In assay [18] the target is T7, cAMP-dependent protein kinase catalytic subunit PRKX (Homo sapiens) (UniProt P51817).
T7 sequence (whole entry): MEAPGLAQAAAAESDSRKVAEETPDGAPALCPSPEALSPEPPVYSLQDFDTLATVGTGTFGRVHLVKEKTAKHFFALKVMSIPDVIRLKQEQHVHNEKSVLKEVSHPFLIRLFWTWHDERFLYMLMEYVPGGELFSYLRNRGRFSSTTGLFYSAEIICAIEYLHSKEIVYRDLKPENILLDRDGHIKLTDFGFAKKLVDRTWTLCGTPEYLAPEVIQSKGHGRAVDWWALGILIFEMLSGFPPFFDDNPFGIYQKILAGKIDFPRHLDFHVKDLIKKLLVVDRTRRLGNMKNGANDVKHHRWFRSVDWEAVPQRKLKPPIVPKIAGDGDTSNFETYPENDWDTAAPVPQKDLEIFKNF
As to conditions: at 0.1 µM.

Assay [19] concerns the target T7, cAMP-dependent protein kinase catalytic subunit PRKX (Homo sapiens). The conditions noted are these: at 1 µM.
For assay [20], the target named is Rho-associated protein kinase 1 (Homo sapiens) (UniProt Q13464). As to conditions: at 0.1 µM.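 Note: values are mean percent inhibition of ROCK1.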
Chain of Rho-associated protein kinase 1 (Homo sapiens) (Q13464 2-1354 limits assumed): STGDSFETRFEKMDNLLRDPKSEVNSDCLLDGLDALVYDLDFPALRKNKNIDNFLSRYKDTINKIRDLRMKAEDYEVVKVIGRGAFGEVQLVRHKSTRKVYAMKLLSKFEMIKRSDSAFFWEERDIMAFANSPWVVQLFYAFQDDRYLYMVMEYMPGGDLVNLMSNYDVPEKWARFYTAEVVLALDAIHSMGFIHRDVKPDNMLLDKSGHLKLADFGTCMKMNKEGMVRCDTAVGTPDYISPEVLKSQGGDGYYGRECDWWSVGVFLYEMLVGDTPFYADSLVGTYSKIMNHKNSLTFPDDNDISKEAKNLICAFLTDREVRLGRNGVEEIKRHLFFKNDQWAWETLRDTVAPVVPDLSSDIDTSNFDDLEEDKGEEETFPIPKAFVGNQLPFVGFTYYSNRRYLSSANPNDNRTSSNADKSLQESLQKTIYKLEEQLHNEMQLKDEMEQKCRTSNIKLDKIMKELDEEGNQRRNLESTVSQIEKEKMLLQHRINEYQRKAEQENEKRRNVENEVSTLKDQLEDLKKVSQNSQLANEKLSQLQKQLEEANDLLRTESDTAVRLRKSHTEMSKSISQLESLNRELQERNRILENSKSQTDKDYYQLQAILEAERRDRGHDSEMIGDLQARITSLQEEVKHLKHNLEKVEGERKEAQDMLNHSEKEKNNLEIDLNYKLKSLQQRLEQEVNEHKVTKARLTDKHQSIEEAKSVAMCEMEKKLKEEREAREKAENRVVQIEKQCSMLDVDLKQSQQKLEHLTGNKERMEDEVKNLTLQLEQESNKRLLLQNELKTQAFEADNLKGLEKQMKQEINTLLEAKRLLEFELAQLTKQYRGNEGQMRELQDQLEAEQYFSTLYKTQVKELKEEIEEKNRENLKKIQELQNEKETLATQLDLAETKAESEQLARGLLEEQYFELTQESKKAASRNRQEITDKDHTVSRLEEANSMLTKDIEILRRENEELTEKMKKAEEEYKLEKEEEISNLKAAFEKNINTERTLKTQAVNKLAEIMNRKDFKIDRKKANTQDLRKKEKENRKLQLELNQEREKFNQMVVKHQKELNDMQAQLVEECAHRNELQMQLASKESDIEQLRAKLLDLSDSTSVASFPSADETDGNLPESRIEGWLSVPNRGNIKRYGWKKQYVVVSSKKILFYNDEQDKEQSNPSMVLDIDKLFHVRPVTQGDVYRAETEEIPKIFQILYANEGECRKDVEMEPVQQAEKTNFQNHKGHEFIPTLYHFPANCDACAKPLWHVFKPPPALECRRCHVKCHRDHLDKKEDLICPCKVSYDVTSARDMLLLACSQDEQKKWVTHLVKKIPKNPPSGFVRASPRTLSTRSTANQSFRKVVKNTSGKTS

Chain of Protein kinase C theta type (Homo sapiens) (Q04759 whole entry, looked up): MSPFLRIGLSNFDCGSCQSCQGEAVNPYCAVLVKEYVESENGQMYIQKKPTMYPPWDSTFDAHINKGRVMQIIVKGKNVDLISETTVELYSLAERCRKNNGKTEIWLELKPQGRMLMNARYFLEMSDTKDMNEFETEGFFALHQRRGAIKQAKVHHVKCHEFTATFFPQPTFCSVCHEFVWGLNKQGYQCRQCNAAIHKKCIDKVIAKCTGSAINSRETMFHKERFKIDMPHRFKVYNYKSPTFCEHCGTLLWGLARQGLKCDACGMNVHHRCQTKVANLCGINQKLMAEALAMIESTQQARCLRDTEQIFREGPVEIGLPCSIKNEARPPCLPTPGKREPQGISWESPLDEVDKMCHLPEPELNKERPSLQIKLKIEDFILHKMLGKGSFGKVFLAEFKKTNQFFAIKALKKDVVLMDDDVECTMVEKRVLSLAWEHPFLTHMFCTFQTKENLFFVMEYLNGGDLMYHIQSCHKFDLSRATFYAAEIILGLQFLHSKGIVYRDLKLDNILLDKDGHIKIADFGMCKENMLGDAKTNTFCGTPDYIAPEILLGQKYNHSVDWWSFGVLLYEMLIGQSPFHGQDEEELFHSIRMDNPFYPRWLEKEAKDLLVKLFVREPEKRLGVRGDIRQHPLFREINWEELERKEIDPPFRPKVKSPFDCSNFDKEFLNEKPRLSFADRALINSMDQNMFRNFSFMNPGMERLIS
Chain of Protein kinase C beta type (Homo sapiens) (P05771 2-671 limits assumed): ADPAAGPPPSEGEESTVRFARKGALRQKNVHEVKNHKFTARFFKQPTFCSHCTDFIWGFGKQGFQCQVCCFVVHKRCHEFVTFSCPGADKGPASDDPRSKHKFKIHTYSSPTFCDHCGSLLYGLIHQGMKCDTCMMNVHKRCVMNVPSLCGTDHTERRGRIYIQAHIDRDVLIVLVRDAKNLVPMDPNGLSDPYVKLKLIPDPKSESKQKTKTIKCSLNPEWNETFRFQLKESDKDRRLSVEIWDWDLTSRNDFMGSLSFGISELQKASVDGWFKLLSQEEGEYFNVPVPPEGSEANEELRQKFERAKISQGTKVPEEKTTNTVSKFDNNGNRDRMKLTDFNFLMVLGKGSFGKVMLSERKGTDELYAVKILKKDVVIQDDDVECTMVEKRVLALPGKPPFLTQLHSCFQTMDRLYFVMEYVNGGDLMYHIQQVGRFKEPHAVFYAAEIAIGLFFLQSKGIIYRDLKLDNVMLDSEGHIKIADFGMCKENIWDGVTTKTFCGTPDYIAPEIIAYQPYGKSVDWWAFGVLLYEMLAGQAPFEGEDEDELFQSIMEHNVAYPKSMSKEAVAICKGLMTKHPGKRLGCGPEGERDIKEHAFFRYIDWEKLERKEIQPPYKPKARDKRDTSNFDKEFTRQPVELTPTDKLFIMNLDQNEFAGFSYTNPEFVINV

Regarding `COc1cc(N2CCN(C(C)C)CC2)ccc1Nc1nc(Nc2cccc(F)c2C(=O)O)c2cc[nH]c2n1`, the inhibition (as a rule, the relative decrease from the control value, in per cent) in assay [1] is 5.49%; in assay [2], 0.72%; in assay [3], 0.65%; in assay [4] it was 2.48%; in [5], 3.08%; in assay [6], 1.66%. Also, the inhibition is 2.08% in [7]; 3.89% in assay [8]; 6.58% in assay [9]; 3.65% in assay [10]; 4.66% in assay [11]; 4.61% in assay [12]. Moreover, the inhibition in assay [13] worked out at 4.8%; in assay [14], 1.6%; in assay [15], 5.7%; in [16] it was 1.77%; in assay [17] it was 3.84%; in assay [18] it was 1.23%. Further, the inhibition is 2.86% in [19] and 0.41% in assay [20].

Consider `CCN1CCC(C(=O)Nc2n[nH]c3nnc(-c4cccc(F)c4F)cc23)CC1`, for which the inhibition in assay [1] is -0.22%; in [2], -0.71%; in assay [3], -1.05%; in assay [4], 0.26%; in assay [5], -1.11%; in assay [6], 0.39%. For the same compound, the inhibition in assay [7] was 0.87%; in assay [8], -0.1%; in assay [9], -0.6%; in assay [10], 0.26%; in [11], 0.06%; in [12] it was -0.39%. The inhibition is -0.3% in [13]; 0.16% in [14]; 0.21% in assay [15]; -1.12% in assay [16]; 0.85% in assay [17]; 0.8% in assay [18]. The results for the inhibition in assay [19] and in assay [20] were 0.57% and -0.76%, respectively.
